From PubChem BioAssay (Tox21)
Records with an inconclusive call do not appear. Activity calls are given as the source filed them. Unless noted, calls follow the shape of the dose curve; as a rule, active = well fitted curve in the direction sought with a large enough effect in the repeat runs; inconclusive = weak or mixed curves; inactive = no such curve, though single readings can be large; an effect the other way counts as inactive or inconclusive.

Experiments:
[1] = qHTS assay to identify small molecule antagonists of the estrogen related receptor signaling pathway with the pleiotropic PPARgamma coactivator (PGC) from Tox21 10K library - cell viability counter screen (AID 1224840; active = well fitted cell-killing curve with a large enough effect in the repeat runs, not every such curve was filed as active; also: nearly all actives have a fitted effect of over 40% in size)
Procedure, shortened: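 Following seeding of 2,000 PGC/ERR cells/well and 6 hours' incubation, test compounds were delivered in DMSO. The plates then sat 17.5 hours at 37 C before a fluorogenic live-cell protease reagent (CellTiter-Fluor) was read after 30 min.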

[2] = qHTS assay to identify small molecule antagonists of the estrogen related receptor signaling pathway with the pleiotropic PPARgamma coactivator (PGC) from Tox21 10K library (AID 1224841; call rule not given here; also: series mostly up to about 92 µM; actives are mostly falling curves and most rising ones were filed inactive; nearly all actives have a fitted effect of over 50% in size)
Procedure, shortened: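 qHTS antagonist format: PGC/ERR cells, 2k/well, compound in DMSO by pin transfer after 6 h attachment, 18 h treatment at 37 C, One-Glo luminescence read at 30 min.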

[3] = qHTS assay to identify small molecule agonists of the estrogen related receptor signaling pathway with the pleiotropic PPARgamma coactivator (PGC) from Tox21 10K library (AID 1224842); also: nearly all actives have a fitted effect of over 15% in size
Procedure, shortened: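 PGC/ERR reporter cells (NTP line) were seeded 2,000 per well, rested 6 h at 37 C/5% CO2, then pin-dosed with compounds in DMSO for 18 h at 37 C; luciferase read by One-Glo luminescence after 30 min at room temperature.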

[4] = qHTS assay to identify small molecule agonists of the hypoxia (HIF-1) signaling pathway - cell viability counter screen (AID 1224844; calls by dose curve; also: nearly all actives have a fitted effect of over 50% in size)
Procedure, shortened: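 Cells (HRE-bla ME-180, 2,000 per well) sat 5 hrs at 37C, got compound for 17 hrs, were read for CCF4-AM FRET, and were finally lysed with CellTiter-Glo for a 30 min room-temperature luminescence read.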

[5] = qHTS assay to identify small molecule agonists of H2AX (AID 1224845; active = well fitted activation curve with a large enough effect in the signal ratio in the repeat runs, not every such curve was filed as active; the % refers to the signal ratio)
Procedure, shortened: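 Wild-type CHO-K1 cells plated overnight, then exposed 3 hr at 37C to compounds at 15 concentrations (0.76% DMSO). Lysed, then HTRF anti-pH2AX(S139)-cryptate/anti-H2AX-d2 detection after 24 hr at room temperature; emissions 665 and 620 nm.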

[6] = qHTS assay to identify small molecule agonists of the hypoxia (HIF-1) signaling pathway (AID 1224846; active = well fitted activation curve with a large enough effect in the signal ratio in the repeat runs, not every such curve was filed as active; the % refers to the signal ratio)
Procedure, shortened: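 A low-serum medium (0.5% dialyzed FBS) holding 2,000 HRE-bla ME-180 cells per well is preincubated for 5 hrs, dosed with compounds by pintool, and kept a further 17 hrs at 37C, 5% CO2 before CCF4-AM FRET detection of beta-lactamase.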

[7] = qHTS assay to identify small molecule antagonists of the estrogen related receptor (ERR) signaling pathway from Tox21 library (AID 1224848); also: nearly all actives have a fitted effect of over 50% in size
Procedure, shortened: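 Screening used an ERR reporter line supplied by NTP, exposed for 18 h at 37 C to library compounds delivered in DMSO. Signal was luciferase luminescence developed with ONE-Glo at room temperature for 30 min.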

[8] = qHTS assay to identify small molecule agonists of the estrogen related receptor (ERR) signaling pathway from Tox21 library (AID 1224849; calls by dose curve; also: nearly all actives have a fitted effect of over 15% in size)
Procedure, shortened: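 Screening used an NTP-provided ERR luciferase cell line. Compounds in DMSO were added 6 h after seeding and left 18 h at 37 C before a 30 min ONE-Glo step and luminescence reading.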

[9] = qHTS RealTime-Glo MT Cell Viability Assay in HepG2 cells - 24 hour (AID 1224867); also: nearly all actives have a fitted effect of over 50% in size
Procedure, shortened: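 Luminescence read-out: viable HepG2 cells reduce a prosubstrate to a NanoLuc substrate, giving a signal proportional to live cell number. Reads taken at 0, 8, 16, 24, 32 and 40 h of compound exposure at 37 C.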

[10] = qHTS RealTime-Glo MT Cell Viability Assay in HEK293 cells - 32 hour (AID 1224868)
Procedure, shortened: (§1)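 Nonlytic real-time viability readout: viable cells convert prosubstrate to NanoLuc substrate, giving luminescence proportional to live cell number. HEK293, 600 cells/well, compound added after 5 h, continuous culture at 37 C.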

[11] = A CellTox Green Cytotoxicity Assay to monitor cytotoxicity in HEK293 cells - 0 hour (AID 1224869); also: nearly all actives have a fitted effect of over 50% in size
Procedure, shortened: (§2)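 Fluorescence intensity, read at 0, 8, 16, 24, 32 and 40 h of compound treatment, reflected dye binding to DNA of dead HEK293 cells; compounds (23 nL, DMSO) were added 5 h after plating cells with reagent.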

[12] = qHTS RealTime-Glo MT Cell Viability Assay in HepG2 cells - 40 hour (AID 1224870); also: nearly all actives have a fitted effect of over 50% in size
Procedure, shortened: (§3)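 HepG2 cells mixed with RealTime-Glo MT reagents (NanoLuc plus cell-permeant prosubstrate) were seeded at 600 cells/well, incubated 5 h at 37 C/5% CO2, then pinned with compounds in DMSO; nonlytic luminescence tracked viability during 40 h treatment.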

[13] = A CellTox Green Cytotoxicity Assay to monitor cytotoxicity in HEK293 cells - 40 hour (AID 1224871); also: nearly all actives have a fitted effect of over 45% in size
Procedure, shortened: as §2

[14] = qHTS RealTime-Glo MT Cell Viability Assay in HEK293 cells - 16 hour (AID 1224872)
Procedure, shortened: as §1

[15] = qHTS RealTime-Glo MT Cell Viability Assay in HepG2 cells - 8 hour (AID 1224873); also: nearly all actives have a fitted effect of over 55% in size
Procedure, shortened: as §3

[16] = qHTS RealTime-Glo MT Cell Viability Assay in HEK293 cells - 40 hour (AID 1224874); conditions: RealTime-Glo luminescence; max response: hits give low values; also: nearly all actives have a fitted effect of over 50% in size
Procedure, shortened: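 Viable HEK293 cells reduce a cell-permeant prosubstrate; the product diffuses out and is consumed by NanoLuc in the medium to give light. Compounds went in after a 5 h incubation and plates were read over the treatment course.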

[17] = A CellTox Green Cytotoxicity Assay to monitor cytotoxicity in HEK293 cells - 24 hour (AID 1224875); also: series mostly up to about 77 µM; nearly all actives have a fitted effect of over 45% in size
Procedure, shortened: as §2

[18] = target: Thyrotropin receptor (Homo sapiens) (UniProt P16473); test: qHTS assay to identify small molecule agonists of the thyroid stimulating hormone receptor (TSHR) signaling pathway (AID 1224843; calls by dose curve; also: nearly all actives have a fitted effect of over 45% in size)
Procedure, shortened: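 Cell line HEK293 with TSHR; density 800/well. Exposure 30 min RT. Readout HTRF cAMP (cAMP-d2/anti-cAMP-cryptate), 1 h RT before reading.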

[19] = qHTS assay to identify small molecule agonists of H2AX - cell viability counter screen (AID 1224847; calls by dose curve; also: top concentration of the series differs between compounds; nearly all actives have a fitted effect of over 30% in size)
Procedure, shortened: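 Cells plated first: CHO-K1, 1000 per well in 10% FBS medium, incubated overnight at 37C. Then 15-point compound titration added (final DMSO 0.76%) for 3 hr. Finally CellTiter-Glo added and luminescence read.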
% is scaled to controls: 0 for no effect and ±100 for the full control effect.

Thyrotropin receptor (Homo sapiens), sequence (P16473 whole entry, looked up): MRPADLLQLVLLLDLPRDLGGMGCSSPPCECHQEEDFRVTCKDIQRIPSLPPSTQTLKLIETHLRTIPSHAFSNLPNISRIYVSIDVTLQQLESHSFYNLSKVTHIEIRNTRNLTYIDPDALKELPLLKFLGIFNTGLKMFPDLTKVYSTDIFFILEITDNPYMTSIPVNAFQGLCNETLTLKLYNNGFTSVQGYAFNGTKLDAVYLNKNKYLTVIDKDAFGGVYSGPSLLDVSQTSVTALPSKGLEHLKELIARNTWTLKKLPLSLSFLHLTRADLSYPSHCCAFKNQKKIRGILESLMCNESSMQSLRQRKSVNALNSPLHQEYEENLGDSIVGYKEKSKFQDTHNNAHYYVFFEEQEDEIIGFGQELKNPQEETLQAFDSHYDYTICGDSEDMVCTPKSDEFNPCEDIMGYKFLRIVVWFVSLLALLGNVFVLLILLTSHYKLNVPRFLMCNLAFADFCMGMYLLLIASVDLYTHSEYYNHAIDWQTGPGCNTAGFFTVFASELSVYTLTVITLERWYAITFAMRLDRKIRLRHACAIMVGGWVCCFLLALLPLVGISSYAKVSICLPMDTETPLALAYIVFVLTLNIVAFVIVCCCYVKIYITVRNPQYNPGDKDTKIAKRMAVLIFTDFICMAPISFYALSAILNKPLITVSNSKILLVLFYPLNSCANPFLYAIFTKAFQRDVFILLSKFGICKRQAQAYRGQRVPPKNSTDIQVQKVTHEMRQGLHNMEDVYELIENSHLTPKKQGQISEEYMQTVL

C=CCOc1c(Br)cc(Br)cc1Br
inactive: outcome [1] | Potency [2] | outcome [3] | outcome [4] | outcome [5] | outcome [6] | Potency [7] | outcome [8] | outcome [9] | Potency [10] | Potency [11] | outcome [12] | Potency [13] | Potency [14] | outcome [15] | max response [16] 2.02% | Potency [17]

COC(OC)C(C)c1ccccc1 (centres undefined)
inactive: outcome [1] | outcome [18] | outcome [4] | outcome [5] | outcome [6] | Potency [19] | outcome [9] | Potency [10] | Potency [11] | outcome [12] | Potency [13] | Potency [14] | outcome [15] | max response [16] 5.02% | Potency [17]

O=C1OC(=O)c2ccccc21
inactive: outcome [1] | outcome [18] | outcome [4] | outcome [5] | outcome [6] | Potency [19] | outcome [9] | Potency [10] | Potency [11] | outcome [12] | Potency [13] | Potency [14] | outcome [15] | max response [16] -12.4% | Potency [17]

Nc1cc(S(=O)(=O)O)ccc1S(=O)(=O)O
inactive: outcome [1] | outcome [18] | outcome [4] | outcome [5] | outcome [6] | Potency [19] | outcome [9] | Potency [10] | Potency [11] | outcome [12] | Potency [13] | Potency [14] | outcome [15] | max response [16] 21%

C[C@H](CCC(=O)O)[C@H]1CC[C@H]2[C@@H]3[C@H](O)C[C@@H]4C[C@H](O)CC[C@]4(C)[C@H]3C[C@H](O)[C@]12C
inactive: outcome [1] | outcome [18] | outcome [4] | outcome [5] | outcome [6] | Potency [19] | outcome [9] | Potency [10] | Potency [11] | outcome [12] | Potency [13] | Potency [14] | outcome [15] | max response [16] -1.02% | Potency [17]

CC(C)=CC(C)(C)C
inactive: outcome [1] | outcome [18] | outcome [4] | outcome [5] | outcome [6] | Potency [19] | outcome [9] | Potency [10] | Potency [11] | Potency [13] | Potency [14] | outcome [15] | max response [16] 6.16% | Potency [17]

CO/N=C(/C(=O)N[C@@H]1C(=O)N2C(C(=O)O)=C(Cn3nnc(C)n3)CS[C@H]12)c1csc(N)n1
inactive: outcome [1] | outcome [18] | outcome [4] | outcome [5] | outcome [6] | Potency [19] | outcome [9] | Potency [10] | Potency [11] | outcome [12] | Potency [13] | Potency [14] | outcome [15] | max response [16] 1.17%

CCOC(=O)OCC/C(SC(=O)OCC)=C(\C)N(C=O)Cc1cnc(C)nc1N
inactive: outcome [1] | outcome [18] | outcome [4] | outcome [5] | outcome [6] | Potency [19] | outcome [9] | Potency [10] | Potency [11] | outcome [12] | Potency [13] | Potency [14] | outcome [15] | max response [16] 4.82% | Potency [17]
